Cycloheximide cs – Cycloheximide Counterscreen for Small Molecule Inhibitors of Shiga Toxin; cell reporter, cycloheximide protein synthesis inhibition counterscreen; max response, %; actives 12% (n = 300,000); in the data active = max response mostly above about 13%, no sharp cut-off; inactive = mostly below about 14%; note: read at 38.3 µM for the half of the compounds with a filed dose
Shiga inhibitor – A qHTS for Small Molecule Inhibitors of Shiga Toxin; actives 9.2% (n = 290,000); inhibition, % at 38.7 µM; AID 2315, 2010; Vero cells, Shiga toxin protein synthesis inhibition reporter; in the data active = inhibition mostly above about 28%, no sharp cut-off; inactive = mostly below about 43%
Marburg entry inh – qHTS for inhibitors of binding or entry into cells for Marburg Virus; Marburg virus pseudotyped entry inhibition, cell reporter; Potency, µM (doses to about 37.8 µM), most hits filed as inhibitors; actives 1.8% (n = 300,000); AID 540276, 2011; calls by dose curve; tested in HEK293 cells
AMA1-RON2 inh – qHTS for Inhibitors of AMA1-RON; Towards Development of Antimalarial Drug Lead: Primary Screen | AlphaScreen AMA1-biotinylated RON2 peptide binding | Potency, µM (highest dose often 58.2 µM), hits mostly inhibitors | actives 0.2% (n = 360,000) | AID 720542, 2013 | Plasmodium falciparum AMA1 (3D7) - RON2 peptide interaction; active = well fitted inhibition curve with a large enough effect; inconclusive = small, poorly fitted or top-dose-only effect; inactive = no such curve, though single readings can be large or run the other way; note: nearly all actives have a fitted effect of over 45% in size
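AMA1 (3D7) with his tag at 25 nM final met compounds first, then biotinylated RON2 peptide at 25 nM; detection used donor plus acceptor beads, 10 µg/mL apiece, read by AlphaScreen after 30 min at room temperature.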
LASV entry inh – qHTS for Inhibitors of binding or entry into cells for Lassa Virus. Lassa virus pseudotype entry inhibition, cell reporter. Potency, µM (top dose mostly 37.9 µM), usual class: inhibitors. actives 1.2% (n = 300,000). AID 540256, 2011; calls by dose curve; tested in HEK293 cells; note: nearly all actives have a fitted effect of over 50% in size
Each line names hits and unclear results; the compound was inactive in the other large screens; ! = not active in a repeat. Many of the other results were omitted from the sample, so hits are more common in it than they were.

Cc1noc(C)c1S(=O)(=O)NCCc1csc2nc(-c3ccc(Cl)cc3)nn12	none (no result: Cycloheximide cs, Shiga inhibitor, Marburg entry inh, AMA1-RON2 inh)
CNC(=O)c1c(Cl)cnn1-c1ccc(F)cc1	Marburg entry inh inconclusive
O=C(c1ccoc1)N1CCCC(Nc2ccc(F)c(F)c2)C1 (stereo not given)	none
Cc1cc(NC(=O)c2cccc(F)c2)ncc1NC(=O)c1ccco1	Cycloheximide cs 21, Marburg entry inh inconclusive
COc1ccc(/C=C2\CCCC3C2=NN(C(=O)COC(=O)CNC(=O)c2ccccc2)C3c2ccc(OC)cc2)cc1 (stereo not given)	Marburg entry inh inconclusive, LASV entry inh inconclusive
CCOC(=O)C1C(=O)C=C(c2ccc(Br)cc2)CC1c1ccco1 (stereo not given)	Marburg entry inh inconclusive, LASV entry inh 14.6µM
O=C(/C=C\c1cn(-c2ccccc2)nc1-c1ccc2c(c1)OCCO2)N1CCOCC1	none (no result: Marburg entry inh, LASV entry inh)
CNC(=O)/C(=N\O)c1ccccc1	Shiga inhibitor 45 (no result: AMA1-RON2 inh, LASV entry inh)
N/C(=N\OC(=O)COc1ccc(Br)cc1)c1ccncc1	none
COc1cccc(C(=O)Nc2ccc(NC(=O)C3CC3)nc2)c1	Cycloheximide cs 18
COc1ccc(C2CC(c3ccc4ccccc4c3)=NN2C(=O)COC(=O)C2CCC(=O)N2)cc1 (stereo not given)	Cycloheximide cs 47, Shiga inhibitor 127, Marburg entry inh inconclusive, LASV entry inh inconclusive
COc1cccc(OCc2nnc(-c3cccs3)o2)c1	Cycloheximide cs 33, Shiga inhibitor 33 (no result: Marburg entry inh, AMA1-RON2 inh, LASV entry inh)
O=C(OCc1nc2ccccc2s1)c1ccccc1O	Cycloheximide cs 66.6, Shiga inhibitor 57.6
Cc1ccc(S(=O)(=O)N2CCC(=O)N([C@H](COCc3cccc(C(F)(F)F)c3)C(C)C)CC2)cc1	LASV entry inh inconclusive (no result: Cycloheximide cs, Shiga inhibitor, Marburg entry inh)
COc1cccc2c1C(=O)c1c(O)c3c(c(O)c1C2=O)C[C@@](O)(C(=O)CO)C[C@@H]3O[C@H]1C[C@H](N)[C@H](OC2CCCCO2)[C@H](C)O1 (stereo not given in full)	Marburg entry inh 1.3µM, LASV entry inh 1.1µM (no result: Cycloheximide cs, Shiga inhibitor, AMA1-RON2 inh)
Cc1cc(=O)[nH]c(SCC(=O)Nc2ccc(S(=O)(=O)N3CCCCC3)cc2)n1	Marburg entry inh inconclusive
O=C1CCC(C(=O)Nc2cccc(Oc3ccccc3)c2)=NN1	Cycloheximide cs 15, Marburg entry inh inconclusive
O=C(N/N=C/c1cn(-c2ccccc2)nc1-c1ccc(F)cc1)c1ccc2c(c1)OCO2	Cycloheximide cs 18.3, Shiga inhibitor 79.2, Marburg entry inh inconclusive
O=C(Nc1nc(-c2ccccc2)c(-c2ccccc2)s1)c1ccc(S(=O)(=O)N(CCCl)CCCl)cc1	Marburg entry inh inconclusive, LASV entry inh 5µM
O=C1CC(N(O)c2ccccc2)C(=O)N1c1ccc(Cl)c(Cl)c1 (stereo not given)	Cycloheximide cs 10 (no result: Marburg entry inh, LASV entry inh)
Fc1ccc(NCc2cn3ccccc3n2)cc1	Cycloheximide cs 53, Shiga inhibitor 77, Marburg entry inh inconclusive, LASV entry inh inconclusive
O=C(NCCN1CCCCC1)c1ccc(F)cc1Cl	Cycloheximide cs 12 (no result: Marburg entry inh, LASV entry inh)
Cc1ccccc1NC(=O)Cn1cnc2c(oc3nc4c(cc32)CCCC4)c1=O	none
O=C(NCCc1ccccc1)/C(=N\O)c1ccccc1	Cycloheximide cs 45, Shiga inhibitor 52, Marburg entry inh inconclusive, LASV entry inh inconclusive
Cc1cnc(NC(=O)CC(C)c2ccccc2)s1 (stereo not given)	Cycloheximide cs 28, Shiga inhibitor 60, Marburg entry inh inconclusive
COc1ccc2nc3c(cc2c1)Cn1c-3nc2ccccc2c1=O	none (no result: Marburg entry inh, AMA1-RON2 inh, LASV entry inh)
O=C(NNC(=O)c1ccc(Cl)cc1Cl)c1ccc2ccccc2c1	none (no result: Cycloheximide cs, Shiga inhibitor)
COc1ccc(Cc2nc(-c3ccc(-n4cccc4)cc3)no2)cc1	none
NNC(=O)c1ccccc1OCCOc1ccccc1	none
Cc1cc(C)cc(NC(=O)Nc2ccc(Cl)cn2)c1	none (no result: Marburg entry inh, LASV entry inh)
CC(=O)Nc1cccc(NC(=O)CSc2nnnn2-c2ccc3c(c2)OCO3)c1	none (no result: Marburg entry inh, AMA1-RON2 inh, LASV entry inh)
Cc1ccc2c(Cl)cc(Cl)c(OCC(=O)N3CCOCC3)c2n1	none (no result: Cycloheximide cs, Shiga inhibitor, Marburg entry inh, LASV entry inh)
